Assay results from PubChem BioAssay AID1508600 (Functional Genomics Laboratory (NCATS/FGL), 2020).
In all, about 53,000 sequences went through this assay and about 3,700 (7%) were called active.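 Rule for the calls: active = gene knockdowns whose robust z-score for IL-1 alpha signal is at least 2 or at most -2, so actives lie on both sides; inactive = the rest.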 The entries come from a sample that favours actives as a whole.

Test: Components of the Cytosolic LPS Sensing Pathway: Gene Identification via Genome-wide siRNA Screen;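 note: robust z of the log signal after scaling to non-targeting control siRNA wells of the plate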
Settings: RAW264.7 macrophages, IL-1a HTRF, actives lie on both sides, screened at 100 nM (by protocol), cells primed 5 h with Pam3CSK4 first
How it was run: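 Supernatant IL-1a by HTRF from RAW264.7 cells primed with Pam3CSK4 (5 hours) and transfected with LipidA (24 hour) after 48h siRNA knockdown at 100 nM; cell viability checked with CellTiter-Glo.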

Sequence	z-score
GGCAGCUGAUCAGAAAUCATT against Gabrg3	-1.13 (inactive)
CCCACUUAUAUAUGUAGUUTT against Wdyhv1	0.282 (inactive)
GGAGUUCAUUGUUUGGUUGTT against Nat2	0.593 (inactive)
GGUGGUAAAUCGAAUUGUUTT against Tmem185b	-0.171 (inactive)
GCGGGUUUAUUGUCUAGAATT against Mfn2	0.669 (inactive)
GGUGUACCAGAAUGAGAAGTT against Akr1b3	0.611 (inactive)
CGAGAUGUACCUUGAUACUTT against Idh3a	1.44 (inactive)
GGUAAUCUCCAAAAAACCATT against Lilra6	-0.863 (inactive)
GCUUCAUCGAACAAGUCGCTT against Pcbd1	0.715 (inactive)
GGAAGUUGAAAUGCUGUCGTT against Clcnka	-2.24 (active)
GCCUGGAAUCUCUUCAUGUTT against Pde3a	0.679 (inactive)
GGAUCCAGAUACUCCCAAGTT against Camp	-1.08 (inactive)
GGUGGUGUGUGAUGAGAAUTT against Pabpc6	0.649 (inactive)
CGAUCCCUGUCUGUUGGAUTT against Spint4	0.944 (inactive)
GGAAGAAAUGUCAUCACAATT against Heph	0.193 (inactive)
GGCACUCAGAAAUAUUCAGTT against Nap1l3	3.84 (active)
GGAUGUCUUUGUUCACCAGTT against Ybx2	-0.267 (inactive)
GGAUAAGAAACACAAGAAGTT against Srrm1	2.04 (active)
CCUCCAGUUCAGAAUUCUATT against Surf4	0.634 (inactive)
GUGGCGAUAUCCAGAGAUGTT against Vmn1r18	0.261 (inactive)
UGCUGGUAGACCUAGUAGCTT against Olfr1137	-2.1 (active)
GGUGAUUCACAUAACAGGCTT against Npas3	2.05 (active)
GCAACACGUACGAGCUCAATT against Pou2af1	-0.926 (inactive)

Sequence	z-score
GGCACAGUUCCUCAGUAUGTT against Hspbap1	1.76 (inactive)
GCAACAUCGUAUGUUAAUGTT against Slc9a4	0.0571 (inactive)
GGAUACAGUUUCUGAAAUCTT against Mlxipl	2.6 (active)
CCGUAUUUGGACUGAGCAATT against Chic2	0.63 (inactive)
GGAUGUCCAGAUGUAAAUATT against Vps16	-0.974 (inactive)
GGAAUUUGGUGCAGUGUCCTT against Utp15	-1.39 (inactive)
GCUCACUGCUACAAAUACCTT against Prss2	-1.82 (inactive)
GGUGUCCUUUCAAGUUGAUTT against Spg11	2.15 (active)
GGUCAACAGUUACAUCGAGTT against Vps33a	0.273 (inactive)
GCCUAAAGCUUUUCUACAATT against Mlph	0.161 (inactive)
CCAGUUAAACACAUUAGCCTT against Mxra8	-0.373 (inactive)
GGCCUCAAAUACCAUAACATT against Zfp941	0.000237 (inactive)
GGUUUGACUAACUUUCCUUTT against Fbxl15	0.198 (inactive)
GCCCAGGUCUAAUGUCUAATT against Tac4	0.234 (inactive)
CGGCAUUCAGAUUGUCUCUTT against Nup210	-1.22 (inactive)
UGGCAAGAUUGAAACCAUATT against Hnrnpa3	-1.61 (inactive)
GGGCUAAUGAGAUAGGUUUTT against Slc19a2	2.18 (active)
GGAGAAAGAUGGCAUAAUGTT against Slitrk6	-0.595 (inactive)
GGAGACUCUCACCUAUCAUTT against Doc2g	-0.458 (inactive)
GAGUGAGCAAAUACCAGUUTT against 1700001J03Rik	2.52 (active)
GGAGAAUGGAAAGUAUGGGTT against D1Pas1	-1.99 (inactive)
GGCAUUAACCUGAGAUGAUTT against Sprr2i	-1.42 (inactive)
GGAUCUGUACAAGACUUAUTT against Olfr800	-0.011 (inactive)

Sequence	z-score
GGGCAUGCAAUGUUCAUGCTT against Rho	0.095 (inactive)
GGUUAGAGAUCUUUUGAAATT against St14	-0.333 (inactive)
CCUAUGUCACUAAGGCACGTT against Nudt13	0.482 (inactive)
GGAGUUUGGAACUUCCAACTT against Tcf21	2.79 (active)
CCUAGGUCAUAUUUCUCCATT against Bgn	0.224 (inactive)
GCUGGGCUUCAACGAUUACTT against Efna4	1.3 (inactive)
GGACUGUGUGUGCAAAGGUTT against Mt3	-0.176 (inactive)
CCAGACCAUUAACUUGAUUTT against Lsm8	-0.739 (inactive)
GCCUUUUAAUAGAUGUCAUTT against Vta1	-0.201 (inactive)
GGCUUAGGUGUCCGAGAAATT against Wfdc2	-1.01 (inactive)
GGAGAAAGGUGGUUUGGUATT against Sap30bp	-2.85 (active)
GGAAGACACAUUUUUCCAUTT against Serpinb9e	0.733 (inactive)
GCCUCCAACUGAACAAAUUTT against Tnfrsf14	0.0618 (inactive)
GGAACUCUCAAGAGAGAAUTT against Dnajc14	0.233 (inactive)
GGAAGAAGGUACAUUUCAGTT against Ankrd42	0.362 (inactive)
GGUUUGAAUGAAUUCAAGGTT against 6030452D12Rik	0.785 (inactive)
GGUGUACCUUGGGACUUACTT against Prpf18	-2.84 (active)
GGAGGACCAAGAGGACAUUTT against Tbl3	0.468 (inactive)
GGAGACUCCUUACGGCAAATT against Bnip1	0.227 (inactive)
ACUUCACGAUGGAAAAAUUTT against Gm9732	-1.63 (inactive)
GGAGCUUUUGGACCACUUGTT against Tmod1	-0.892 (inactive)
GCGACAUAACUGCAUUCAATT against Kcnh1	2.79 (active)
